Measured values: publication PMC5540273 (PLoS ONE, 2017)

How the values were obtained:
Conditions in all cases: concentration: 1 μM, replicates: in singlicate; n = 1
ERN1 = tested on: ERN1
FAK = tested on: T1, FAK
T1 construct: gene PTK2

FER = tested on: FER
FES = tested on: FES
FGFR1 = tested on: FGFR1
FGFR2 = tested on: FGFR2
FGFR3 = tested on: FGFR3
FGFR4 = tested on: FGFR4
FGR = tested on: FGR
FLT1 = tested on: FLT1
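Also: KINOMEscan kinase panel screen.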

Row | SMILES | %Inh (ERN1) [%] | %Inh (FAK) [%] | %Inh (FER) [%] | %Inh (FES) [%] | %Inh (FGFR1) [%] | %Inh (FGFR2) [%] | %Inh (FGFR3) [%] | %Inh (FGFR4) [%] | %Inh (FGR) [%] | %Inh (FLT1) [%]
1 | Cn1ccc2ncnc(Oc3ccc(NC(=O)Nc4ccncc4)c(Cl)c3)c21 | 0 | 0 | 0 | 0 | 0 | 0 | 0 | 0 | 5 | 0
2 | NS(=O)(=O)c1cccc(-c2ccc3ncc(N4CCOCC4)nc3c2)c1 [GSK1535721] | 2 | 0 | 3 | 6 | 0 | 0 | 22 | 15 | 27 | 13
3 | NCC(NC(=O)c1cc(-c2cn[nH]c2)c(-c2ccnc3[nH]ccc23)s1)c1ccccc1.O=C(O)C(F)(F)F.O=C(O)C(F)(F)F (stereo not drawn) [GSK1325775] | 29 | 57 | 0 | 0 | 20 | 0 | 0 | 0 | 0 | 0
4 | Cc1c(Cn2c(C)nn3c(=O)cc(N4CCOC(C)C4)nc23)cccc1C(F)(F)F (stereo not drawn) [GSK2344444] | 24 | 0 | 25 | 0 | 3 | 0 | 4 | 0 | 0 | 25
5 | COc1cc2ncn(-c3cc(OCc4sccc4Cl)c(C(N)=O)s3)c2cc1OC [GSK448459] | 0 | 0 | 10 | 0 | 0 | 15 | 13 | 0 | 9 | 15
6 | CCc1ccnc(/C=C/c2n[nH]c3cc(Sc4ccccc4C(=O)NC)ccc23)c1 | 0 | 14 | 0 | 0 | 84 | 87 | 83 | 11 | 86 | 100
7 | O=C(Nc1cccc(-c2nn3ncccc3c2-c2ccnc(Nc3cccc(C(F)(F)F)c3)n2)c1)c1c(F)cccc1F [GSK299495] | 15 | 0 | 24 | 0 | 0 | 0 | 0 | 0 | 95.5 | 91.5
8 | CCCCCc1nc2c(N)ncnc2n1CCCCC [SKF-97255] | 13 | 0 | 13 | 0 | 11 | 0 | 0 | 0 | 7 | 0
9 | Cl.Nc1ncnc2occ(-c3ccc(NC(=O)Nc4cc(C(F)(F)F)ccc4F)cc3)c12 [SB-707548] | 25 | 93.7 | 31 | 6 | 74 | 77 | 63 | 71 | 41 | 99.5
10 | Cc1cccc(Cn2ccn3c(=O)cc(N4CCOCC4)nc23)c1 [GSK2297542] | 16 | 0 | 30 | 10 | 0 | 16 | 16 | 10 | 32 | 20
11 | CNc1ncnc2[nH]ncc12 [SKF-18355] | 33 | 0 | 30 | 0 | 0 | 0 | 5 | 0 | 0 | 0
12 | COc1ccc(Nc2ncc(C#N)c(Nc3ccccc3C(N)=O)n2)cc1N1CCN(C)CC1.Cl [GSK1558669] | 92 | 100 | 99.5 | 99.3 | 100 | 99.8 | 99.9 | 85 | 96.5 | 100
13 | N#Cc1c(N2CCOCC2)sc(-c2ccn[nH]2)c1-c1ccc(Cl)cc1 | 4 | 0 | 11 | 27 | 7 | 12 | 0 | 0 | 22 | 0
14 | COc1ccc(COc2cc(-n3cnc4ccccc43)sc2C(N)=O)cc1 [GSK1024304] | 2 | 0 | 6 | 16 | 0 | 0 | 1 | 0 | 10 | 24
15 | O=c1cc(N2CCOCC2)nc2n(Cc3cccc4ccccc34)ccn12 [GSK2333389] | 10 | 1 | 1 | 0 | 4 | 0 | 7 | 0 | 9 | 30
